Among the data in PubChem BioAssay AID1645855 (Buhrlage Lab, Dana-Farber Cancer Institute and Novartis …, 2021) are inhibition values, retold here.

The campaign covered roughly 47,000 compounds. About 3,100 (6.6%) were called active. This is one part of a sample in which actives are shown more often than they occur. Values without a mark were called inactive. No stated cut-off is given here; in the data, active means inhibition above about 30%; inactive means the rest.

Ubiquitin carboxyl-terminal hydrolase 17-like protein 5 (Homo sapiens), sequence (A8MUK1 whole entry, looked up): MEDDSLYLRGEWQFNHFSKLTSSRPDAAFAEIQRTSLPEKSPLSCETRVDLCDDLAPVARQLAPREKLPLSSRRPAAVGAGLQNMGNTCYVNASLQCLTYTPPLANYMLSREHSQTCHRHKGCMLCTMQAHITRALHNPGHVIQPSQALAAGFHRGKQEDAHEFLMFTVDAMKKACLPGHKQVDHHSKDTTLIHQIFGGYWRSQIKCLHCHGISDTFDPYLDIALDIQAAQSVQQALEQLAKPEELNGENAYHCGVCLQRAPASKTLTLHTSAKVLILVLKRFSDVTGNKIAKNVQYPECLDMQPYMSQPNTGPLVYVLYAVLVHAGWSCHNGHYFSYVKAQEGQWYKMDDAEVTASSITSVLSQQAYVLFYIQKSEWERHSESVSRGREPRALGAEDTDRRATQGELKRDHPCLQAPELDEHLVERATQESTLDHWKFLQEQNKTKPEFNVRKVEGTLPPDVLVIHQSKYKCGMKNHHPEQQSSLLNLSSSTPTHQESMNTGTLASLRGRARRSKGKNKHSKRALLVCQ

This test concerns the target Ubiquitin carboxyl-terminal hydrolase 17-like protein 5 (Homo sapiens) (UniProt A8MUK1). Nature of the test: blocks human USP17 ubiquitin-rhodamine cleavage (AID 1645855). The note with it: purified USP17, Ub-rhodamine cleavage fluorescence, 3 h; at 50 µM; active compounds read high.
On to `CC(C)(C)C(=O)OCc1noc(-c2ccccc2)n1`, for which the inhibition – broadly, the drop in the measured response relative to a control, in per cent – was 16.8%.
Consider `CC1(C)Cc2c(c(-c3ccco3)nc3sc4c(SCCCc5ccccc5)ncnc4c23)CO1`, for which the inhibition was 69.7% (active).
Under `CCc1cc(=O)n(CC(=O)NC2CCCC2)c(N2CCOCC2)n1` stands 0.695%; under `Cc1noc(C)c1COc1cccc(C(=O)NC(C)c2cc3ccccc3o2)c1` (stereo not given), 1.56%.
Under `O=C(c1ccc(Br)o1)N(Cc1cccc(F)c1)c1ccccn1` stands 12.8%; under `Cc1cc(-c2nnc(SCC(=O)Nc3ccc(Br)c(C)c3)n2N)n[nH]1`, 23.4%; under `NC(=O)c1ccc(NC(=O)Cc2cc(-c3ccc(Cl)cc3)on2)cc1`, 58.4% (active).
On to `CCOc1ccc(Nc2nc(O)c(CC(=O)Nc3cccc(C)c3)s2)cc1`, for which the inhibition was 7.74%.
Under `O=C(Nc1nnc(-c2cccc([N+](=O)[O-])c2)o1)C1CCN(S(=O)(=O)c2ccc3c(c2)CCC3)CC1` stands 73.8% (active); under `CC(=O)Nc1ccc(S(=O)(=O)NCCSc2ccc(C)cc2)cc1`, -12.3%; under `COc1ccc(CNC(=O)c2ccccc2-c2ncc(-c3ccccc3)o2)cc1`, 37.9% (active).
In the case of `O=C(N[C@@H]1C[C@@H](Oc2cccnc2)[C@H](O)[C@H]1N1CCCCC1)c1cnco1`, the inhibition is -6.77%.
Turning to `COc1ccc(S(=O)(=O)Nc2ccc(-c3ccc(OC)nn3)cc2)cc1`, the inhibition is 14.6%.
Turning to `COC(=O)COc1cccc2c(=O)n(CC(=O)N3CCc4ccccc43)ccc12`, the inhibition was 35.8% (active).
Under `Cc1cccc(-c2noc(Cc3nnc(-c4ccccc4)o3)n2)c1` stands -20.8%; under `c1cncc(-c2nnc3n2C2(CCCCC2)Cc2ccccc2-3)c1`, -1.82%.
As to `O=C(Cc1cccc2ccccc12)Nc1nc2ccc(F)cc2s1`, the inhibition is 23.9%.
Consider `O=C(Cc1ccccc1Cl)Nc1ccc(N2CCOCC2)cc1`, for which the inhibition was 31.6% (active).
The same measure for `O=C(CSc1nccn1C1CCCCC1)Nc1ccccc1F`: 20.2%.
Under `Nc1nc(COC(=O)c2ccoc2)nc(Nc2ccccc2)n1` stands -3.92%; under `Cc1ccc(-c2cc(=O)[nH]c(NCc3ccccc3)n2)cc1`, -6.42%.
Consider `N#Cc1ccc(NC(=O)COC(=O)c2ccc3ccccc3n2)cc1`, for which the inhibition is -197%.
Under `Clc1ccc2ncnc(NC3CCCCC3)c2c1` stands 39.8% (active); under `O=C(NCC(c1ccccc1)N1CCCCC1)c1cc(-c2cccs2)on1` (stereo not given), -11.5%.
With `CC(=O)O[C@H]1CC[C@@]2(C)C(CC[C@]3(C)C2CCC2[C@@]4(C)CC[C@H](C(C)(C)O)C4C[C@H](O)[C@]23C)C1(C)C` (stereo not given in full), the inhibition was 0.105%.
Under `COc1cccc(NC(=O)N2C[C@H]3CN(C(C)C)CC[C@H]32)c1` stands -122%; under `Cc1cc(C)n2nc(CN(Cc3ccccc3)C(=O)c3ccccc3)nc2n1`, -5.53%; under `CCOc1ccc(NC(=S)Nc2ccc(Cc3ccncc3)cc2)cc1`, 7.13%.
Under `CC(C)(C)CC(=O)N1CCc2cc(-c3csc(NC(=O)c4ccccn4)n3)ccc21` stands 2.12%; under `O=C1NC(c2ccccc2)=N/C1=C/c1ccc(F)cc1`, 39.9% (active); under `Cc1cc(=O)n(CC(=O)NCc2ccccc2Cl)c(N2CCCC2)n1`, -2.72%.
Take `Cc1ccccc1NC(=O)CSc1nnc(C2CC2)n1Cc1ccccc1`: the inhibition was -1.39%.
The same measure for `COc1ccc(-c2ccc(CCC(=O)NCc3ccccc3)o2)cc1`: 34.6% (active); for `COc1ccc(S(=O)(=O)N2CC(C(=O)NC3CCCCC3)C3(CCOCC3)C2)cc1` (stereo not given): 0.196%.
On to `COc1cccc(CC2(NC(=O)c3ccccc3)N=C3C=CC=CN3C2=O)c1OC` (stereo not given), for which the inhibition was 16.5%.
`COc1cnc(CSc2nccc(C)n2)cc1OCC(=O)Nc1ccc(C)cc1C`: the inhibition was 2.43%.
The same measure for `NC(=O)c1ccccc1OCC(=O)Nc1cc(Cl)ccc1Oc1ccccc1`: -1.08%; for `Cc1nn(-c2ccccc2)c2[nH]c(=O)c(C#N)c(-c3ccco3)c12`: -26.6%.
Turning to `Cc1ccc(NS(=O)(=O)c2cc(C(=O)NCc3cccnc3)ccc2Cl)cc1`, the inhibition is 6.21%.
The same measure for `COc1cccc(CNS(=O)(=O)c2cc3[nH]c4c(c3cc2C)C(=O)CCC4)c1`: -25.1%; for `CCCCN(c1ccccc1)S(=O)(=O)c1cccc(C(=O)OCC(=O)NCc2ccc3c(c2)OCO3)c1`: 38% (active).
As to `Cc1noc(C)c1CN1C[C@H](OCc2ccccn2)[C@H]2OCCC[C@H]21`, the inhibition was -5.79%.
Regarding `CCn1c(SCc2cccc(C)c2)nnc1-c1cnccn1`, the inhibition was 10.7%.
Under `CS(=O)(=O)Nc1cccc(C#CCN)c1` stands -24.2%; under `Cc1ccc(-c2nc(-c3cccc(-c4ccnn4C)c3)no2)cc1`, 5.04%; under `COc1ccccc1NC(=O)Nc1ccc(CCc2nc3ccccc3[nH]2)cc1`, -12.4%.
The same measure for `C/C=C(\Cl)C1=CC(=O)[C@]23C[C@H]2[C@@]2(C)CO[C@@]1(O)[C@@]3(O)O2`: 68.6% (active); for `NC(=O)CN1C(=O)CO[C@H]2CN(Cc3ccc(F)c(F)c3)C[C@H]21`: -11.3%.
In the case of `O=C(CCc1nnc2ccc(N3CCCC3)nn12)NCc1ccc(F)cc1`, the inhibition is 11.5%.
Consider `O=C(Nc1cc(-c2ccccc2)nn1C1CCS(=O)(=O)C1)c1ccccc1F` (stereo not given), for which the inhibition is -23.8%.
The same measure for `O=c1c2ccccc2c(-c2nc(-c3ccncc3)no2)cn1-c1ccc(F)cc1`: 37.7% (active); for `CN(Cc1cccnc1)Cc1ccc(N2CCC(NC(=O)c3ccc4c(c3)OCO4)CC2)nc1`: -12%; for `Cc1oc(C2CCC2)nc1C(=O)NCCc1c[nH]c2ccccc12`: 7.03%.
Under `Cc1ccc(Cn2cc(C(=O)O)c(S(=O)(=O)N3CCOCC3)n2)cc1` stands -22.5%; under `CC(OC(=O)c1cn(-c2ccccc2)nc1-c1cccnc1)C(=O)Nc1cccc(S(=O)(=O)N(C)C)c1` (stereo not given), 41.1% (active); under `Cn1c(=O)c2c(nc(N3CCN(C(=O)c4ccco4)CC3)n2CCSc2nc3ccccc3s2)n(C)c1=O`, 0.301%.
Under `COc1cc2c(c(OC)c1OC)-c1ccc(NCCc3ccc(S(N)(=O)=O)cc3)c(=O)cc1[C@@H](NC(C)=O)CC2` stands -68.9%; under `CC(C(=O)NCCCN1CCOCC1)C1CCN(C(=O)c2cc3ccccc3[nH]2)CC1` (stereo not given), -0.784%.
On to `O=C(c1cccnc1)N1CCN(c2cc(-c3ccccc3)[nH]n2)CC1`, for which the inhibition was -26.3%.
`CC1CCCN(C(=O)c2cc(S(=O)(=O)N3CCCCC3)ccc2Cl)C1` (stereo not given): the inhibition is -1.66%.
The same measure for `COCCn1c(=O)[nH]c2cc(C(=O)N3CCC(Cc4ccccc4)CC3)ccc2c1=O`: 2.53%.
For `N#Cc1ccccc1NC(=O)c1cccc2c1SCCC2=O`, the inhibition was 8.87%.
As for `O=C(c1cccnc1)N1CC[C@@H]2CNS(=O)(=O)[C@@H]2CC1`, the inhibition is -5.34%.
Consider `COc1ccc(NC(=O)c2cc(CN3CCOCC3)on2)cc1`, for which the inhibition is -3.06%.
For `CC(C)Cc1nc2sc3c(N(CCO)Cc4ccccc4)ncnc3c2c2c1COC(C)(C)C2`, the inhibition is 29.6%.
The same measure for `O=C(COc1ccccc1)NCCc1nc2ccccc2[nH]1`: 18.3%.
The same measure for `COCC(=O)OCc1cc(=O)oc2cc(O)ccc12`: 14.9%; for `COc1cccc(NC(=O)N2CC[C@H]3N(C)CC[C@@]3(C(=O)N3CCCC3)CC2)c1`: -21.3%.
The same measure for `Cc1nc2c(c(C)c1CCC(=O)Nc1ccccc1F)c(=O)n(C)c(=O)n2C`: -0.603%.
For `Cc1nc(SCC#N)c2oc3ccccc3c2n1`, the inhibition is 60.3% (active).
Consider `CCn1cc(S(=O)(=O)CC(=O)Nc2ccccc2C(F)(F)F)c2ccccc21`, for which the inhibition was -1.62%.
Regarding `O=C(Cn1cnc2c(sc3ccccc32)c1=O)Nc1ccc2c(c1)OCCO2`, the inhibition is 23.3%.
Under `COc1cccc(N2CCN(C(=O)Nc3ccc4c(c3)NC(=O)CO4)CC2)c1` stands 45% (active); under `c1cc(CNCc2ccc3c(c2)OCO3)ccn1`, 0.475%.
Under `COc1cc2c(cc1OC)CN(C(=O)c1cc(=O)c3ccccc3o1)CC2` stands 8.62%; under `C[C@H](NC(=O)Cc1ccc(Cl)cc1)C(=O)N1CCC2(CC1)NCCc1[nH]cnc12`, 9.11%.
On to `CC(=O)CSc1nnc(-c2ccccc2Br)o1`, for which the inhibition was 2.6%.
Regarding `Cc1ccc(NC(=O)CCC(=O)N(c2ccccc2)c2ccccc2)cc1Cl`, the inhibition was 6.95%.
As for `CCc1cc(=O)n(CC(=O)NCc2ccccc2)c(N2CCOCC2)n1`, the inhibition was -0.113%.
Under `Cc1ccc(C(=O)N2CCc3cc(-c4csc(NC(=O)CNc5ccccc5)n4)ccc32)cc1` stands 32.4% (active); under `Cc1cnc(N2CCC3(CC2)[C@@H]2CN(Cc4cccnc4)C[C@@H]2C(=O)N3C)nc1`, -34.9%.
For the molecule `Cc1ccc2[nH]c3c(=O)n(Cc4ccccn4)cnc3c2c1`, the inhibition is 48.9% (active).
For `COc1ccc(-c2nc(C3CC(=O)N(c4ccccc4)C3)no2)cc1` (stereo not given), the inhibition is 7.38%.
As for `COc1ccc(NC(=O)CSc2cn(CC(=O)N3CCCC3)c3ccccc23)cc1`, the inhibition is 7.65%.
Regarding `O=c1c2ccccc2n(Cc2ccccc2Cl)c(=O)n1Cc1ccco1`, the inhibition was -8.56%.
Under `CCOc1ccccc1NC(=O)COc1cccc2c1OC(C)(C)C2` stands 8.61%.
The same measure for `CC1=C(C(=O)Nc2ccccc2)C(c2cccnc2)n2nc(CCCO)nc2N1` (stereo not given): -9.97%; for `O=c1c2ccccc2ncn1Cc1noc(-c2ccccc2F)n1`: -0.0976%.
Under `COc1cc(OC)cc(-c2nnc(NC(=O)c3ccc([N+](=O)[O-])o3)o2)c1` stands 51.3% (active); under `Cc1nn2c(S(=O)(=O)NCc3ccccc3F)c(C)nc2s1`, 18.9%.
